Experimental data taken from PubChem BioAssay AID602410 (Johns Hopkins Ion Channel Center, 2012).
The whole screen tested about 340,000 compounds, of which about 2,800 (0.82%) were called active. The sample holds actives, similar compounds and a random draw of the others, so the mix is not that of the screen.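 How the source made its calls: active means B-score under library mean minus 4 SD, starting fluorescence ratio at most library mean plus 5 SD; inactive means the rest.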

Molecular target: Potassium channel subfamily K member 3 (Homo sapiens) (UniProt O14649)
Sequence (O14649 whole entry, looked up): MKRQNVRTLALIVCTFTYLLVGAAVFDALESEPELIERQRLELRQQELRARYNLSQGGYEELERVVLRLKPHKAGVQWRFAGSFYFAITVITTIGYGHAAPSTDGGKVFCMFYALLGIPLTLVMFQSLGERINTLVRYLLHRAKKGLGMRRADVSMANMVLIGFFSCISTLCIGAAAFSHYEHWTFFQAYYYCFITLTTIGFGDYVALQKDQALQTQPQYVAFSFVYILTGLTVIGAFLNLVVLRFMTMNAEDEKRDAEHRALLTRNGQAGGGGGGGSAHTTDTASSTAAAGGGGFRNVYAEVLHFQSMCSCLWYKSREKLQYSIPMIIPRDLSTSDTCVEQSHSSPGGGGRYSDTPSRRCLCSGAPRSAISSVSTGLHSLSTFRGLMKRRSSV
Assay: blockers of TASK1 two-pore potassium channel – CHO cells, FluxOR thallium flux, B-score, primary screen (AID 602410);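 on B-score: more negative B-score means stronger inhibition of thallium flux through KCNK3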
Details: CHO-KCNK3 thallium flux, FluxOR fluorescence, at 10 µM; hits give low values

B-score, active:
Cc1cccc(C)c1N1CCN(S(=O)(=O)N2CCCCC2)CC1 -11.9
FC(F)(F)c1cccc(-c2cc3ccccc3nc2N2CCCC2)c1 -9.37
C=CCN(N=Nc1cccc([N+](=O)[O-])c1)c1cccc([N+](=O)[O-])c1 -9.23
[O-][n+]1ccc(OCc2ccccc2)cc1 -9.05
CN(c1ccccc1)S(=O)(=O)c1cccc(NC(=O)Cc2ccc(Cl)cc2)c1 -10.7
c1ccc2c(NC3C4CC5CC(C4)CC3C5)nc(N3CCOCC3)nc2c1 (stereo not drawn) -9.5
CC(=O)c1ccccc1OCc1ccc(C(=O)c2ccccc2)cc1 -15.7
CCC1CCCCN1C(=O)Nc1cccc(NC(=O)N2CCCCC2CC)c1 (stereo not drawn) -10.6
COc1cc(NC(=O)c2ccccc2NS(=O)(=O)c2ccc(Cl)s2)cc(OC)c1 -9.84
O=C(Cn1cc(C(=O)c2cccs2)c2ccccc21)NCc1cccs1 -13.4

B-score, inactive:
C=CCOc1cccc(C2C(C(=O)c3ccc(C)o3)=C(O)C(=O)N2c2nnc(C)s2)c1 (stereo not drawn)
O=c1oc2c(CN3CCCCC3)c(O)ccc2c2c1CCCCC2
COCCCNC(=O)CCc1nc2cccnc2n1Cc1ccc(OC)cc1
CCOc1ccccc1NC(=O)c1cc(S(=O)(=O)N2CCC3(CC2)OCCO3)ccc1F
FC(F)(F)c1cccc(Cc2noc(CN3CCC(N4CCCCC4)CC3)n2)c1
CCCCCCCC(=O)NC(Nc1ccccc1OC)C(Cl)(Cl)Cl (stereo not drawn)
O=C(Nc1ccccc1-c1ccccc1)c1cccs1
CNS(=O)(=O)c1cccc(C(=O)NCC2CCCCC2)c1
CNc1ccc([N+](=O)[O-])cc1C(=O)O
CCOc1ccc(CN(Cc2ccco2)S(=O)(=O)c2ccc(-n3cnnn3)c(OC)c2)cc1
O=c1c(-c2ccc3c(c2)OCCO3)c(C(F)(F)F)oc2cc(O)cc(O)c12
COc1ccc2c3c(c(=O)oc2c1OCC(=O)C(C)(C)C)CCCC3
CS(=O)(=O)c1ccc(-c2nnn(CC(=O)Nc3ccc4c(c3)OCCO4)n2)cc1
Cc1ccc(S(=O)(=O)N2C[C@@H]3CCCC[C@@H]3[C@@H](C)[C@H]2c2cn(Cc3ccccc3)c3ccc(F)cc23)cc1
Cc1cc([N+](=O)[O-])ccc1NC1CCCC1
CCOC(=O)C1=C(CN2CCc3ccccc32)NC(=O)NC1c1cc(C)ccc1C (stereo not drawn)
COc1ccc(C(c2nnnn2C2CCCCC2)N2CCN(c3ccccc3F)CC2)cc1 (stereo not drawn)
O=C1c2ccccc2C(O)N1Cc1ccccc1Cl (stereo not drawn)
Cc1ccc(SCC(=O)Nc2nncs2)cc1
COc1ccc(CC(NC(C)=O)C(=O)N2CCN(C(=O)Nc3cccc(Cl)c3)CC2)cc1OC (stereo not drawn)
O=[N+]([O-])c1cc2ccccc2nc1-c1ccccc1
O=C(COC(=O)c1cccs1)NCc1cccs1
CCOc1ccc(N(CC(=O)OC)S(=O)(=O)c2c(C)noc2C)cc1
O=C(NCCCN1CCOCC1)c1cc2c(s1)CCC2
CC(C)CCNC(=O)CN(C(=O)Cn1nnc(-c2ccc(F)cc2)n1)C1CCCC1
CCOc1ccc2[nH]c(=O)c(CN(Cc3nnnn3Cc3ccccc3)CC3CCCO3)cc2c1 (stereo not drawn)
CCCCCCC(O)(CCN1CCCCC1)c1ccccc1 (stereo not drawn)
O=C(CNC(=O)c1ccc(Br)o1)Nc1ccccc1
CN(C)CCN(C(=O)C1=COCCO1)c1nc2ccc(Cl)cc2s1
CCCN=C1NC(=O)C(CC(=O)NCCc2ccc(OC)c(OC)c2)S1 (stereo not drawn)
Cc1cc(C)nc(-n2nc(C)cc2NC(=O)c2ccc(F)cc2F)n1
O=C(c1cc(COc2cccc(C(F)(F)F)c2)on1)N1CCSCC1
CC(C)(C)c1nnc(N/N=C/c2ccc(O)cc2)n(N)c1=O
CCOc1ccc(NS(=O)(=O)c2cc(C)c(C)cc2C)cc1
CC(C)N(Cc1nc(-c2ccc3c(c2)OCO3)no1)CC1CCC(=O)N1 (stereo not drawn)
Nc1nnc(SCC(=O)NCC(=O)Nc2ccc(F)c(F)c2F)s1
S=c1[nH]nc(-c2ccco2)n1/N=C/c1ccc(Br)s1
O=S(=O)(NC1CCCCC1N1CCCCC1)c1ccc(Cl)cc1 (stereo not drawn)
CC(C(=O)NC1CCCC1)N(c1ccc(Oc2ccccc2)cc1)S(C)(=O)=O (stereo not drawn)
CCOc1ccc(OCCSc2nc3ccccc3n2CC(=O)O)cc1
CCc1cc(C(N)=O)c(NC(=O)c2ccc(OC)cc2)s1
Cc1cc(C)cc(NC(=O)C2CCCN(S(=O)(=O)c3ccc4[nH]c(=O)ccc4c3)C2)c1 (stereo not drawn)
CCC1CCCCN1C(=S)NC(=O)c1ccco1 (stereo not drawn)
